This is a sample that favours compounds with a hit; in the whole collection about 0.28% have one here.
NPYLR7 ag = activates Aedes aegypti NPYLR7 receptor | activation, % at 10 µM | HEK293T NPYLR7/Galpha15, GCaMP6s calcium fluorescence | hit rate 0.15% among 270,000; in the data active = activation above about 40%
mcGAS inh = inhibitors of mouse cGAS; Q8C6L5; recombinant cGAS, Kinase-Glo ATP depletion luminescence; inhibition, % at 12.5 µM; hit rate 0.15% among 160,000; AID 1259399
Target sequence (Q8C6L5 whole entry, looked up): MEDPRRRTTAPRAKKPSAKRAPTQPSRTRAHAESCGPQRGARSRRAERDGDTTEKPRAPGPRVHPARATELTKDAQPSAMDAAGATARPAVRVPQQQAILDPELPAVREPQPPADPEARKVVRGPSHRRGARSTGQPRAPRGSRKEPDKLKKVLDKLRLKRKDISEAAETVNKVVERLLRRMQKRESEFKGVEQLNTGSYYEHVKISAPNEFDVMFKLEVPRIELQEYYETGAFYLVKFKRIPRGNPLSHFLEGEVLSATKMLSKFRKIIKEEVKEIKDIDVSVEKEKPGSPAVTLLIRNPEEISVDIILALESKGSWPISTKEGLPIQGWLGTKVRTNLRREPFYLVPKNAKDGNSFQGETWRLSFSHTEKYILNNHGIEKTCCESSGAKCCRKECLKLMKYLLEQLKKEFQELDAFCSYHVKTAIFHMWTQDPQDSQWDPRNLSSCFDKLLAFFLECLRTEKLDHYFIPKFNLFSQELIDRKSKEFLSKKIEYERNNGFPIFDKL
hcGAS inh = blocks human cGAS activity | Q8N884 | recombinant h-cGAS, ATP depletion, Kinase-Glo luminescence | inhibition, % at 12.5 µM | hit rate 0.081% among 290,000
Each line names hits and unclear results; the compound was inactive in the other large screens; ! = not confirmed by another sample. Cut-off read from the data, not from the text of the source, unless noted: active = inhibition above about 40%; inactive = the rest.

Nc1nc(Nc2ccccc2)nc2c1ncn2[C@@H]1O[C@H](CO)[C@H](O)C1O (some centres not stated)	none
c1ccc(Oc2ccccc2-c2cc(N3CCN(Cc4cccnc4)CC3)n3nccc3n2)cc1	none
CC1(C)C2CCC1(C)C(NCc1csc(-c3ccccn3)n1)C2 (configuration not stated)	none (no result: mcGAS inh)
O=C(C1CCCN(c2nc3nonc3nc2N2CCCCCC2)C1)N1CCOCC1 (configuration not stated)	none (no result: mcGAS inh)
COCCCNCc1c(-c2ccc(F)cc2)noc1N1CCOCC1	NPYLR7 ag 46.2 (no result: mcGAS inh)
O=c1cc(-c2ccccc2)oc2cc(O)c(O)cc12	none
COc1ccc(-c2csc(NC(=O)CCl)n2)c(O)c1	mcGAS inh 60
Cc1cc(OCC2CN(C(=O)Cc3cccc(Cl)c3)CCO2)ccc1Cl (configuration not stated)	none
COc1ccc(NC(=O)C2CCCN2CCOc2cccc(C#N)c2)cc1 (configuration not stated)	none (no result: mcGAS inh)
COc1ccc(NC(=O)C2C=CCN2)cc1NC(=O)c1ccco1 (configuration not stated)	NPYLR7 ag 64
CC(=O)N1CCC(C(=O)N(C)CC2CCCCC2)CC1	none (no result: mcGAS inh)
COCCN(Cc1ccco1)CC(O)COCc1ccco1 (configuration not stated)	none
O=C(Nc1ncccc1O)c1nc(-c2ccccc2)n2c1CCCCC2	hcGAS inh 66
CS(=O)(=O)c1ccc(C(=O)OC/C=C/c2ccccc2)cc1	none (no result: mcGAS inh)
Cc1sc(-n2c(C)ccc2C)c(C(=O)O)c1C	none
O=C(NC(c1ccc(Cl)cc1)C1CC1)c1ccco1 (configuration not stated)	none
COc1cc(OC)cc(C(=O)N2CCN(C(C(=O)Nc3ccc(NC(C)=O)cc3)C3CCCC3)CC2)c1 (configuration not stated)	NPYLR7 ag 60
CCOC(=O)Cc1cc(=O)n2[nH]c(-c3ccc(Br)cc3)cc2n1	none (no result: mcGAS inh)
Cc1ccc(NC(=O)N(Cc2cccc(OS(=O)(=O)c3cccc(C(F)(F)F)c3)c2)Cc2ccco2)cc1Cl	none
CN(C)Cc1ccccc1Cc1ccccc1	none (no result: mcGAS inh)
Cn1ccnc(NCCCOC2CCCc3ccccc32)c1=O (configuration not stated)	none (no result: mcGAS inh)
COc1ccc(C=CC(=O)c2ccc(I)cc2)cc1O	none
COc1cccc(N2C(=O)NC(=O)/C(=C/c3cn(C(C)=O)c4ccccc34)C2=O)c1	none
Cc1cccc(CNC(=O)c2sc3cc(F)ccc3c2Cl)c1	none
O=C(O)CN1C(=O)/C(=C\c2cc([N+](=O)[O-])cc(Br)c2O)SC1=S	NPYLR7 ag 81, mcGAS inh 67, hcGAS inh 51
CCN(CC)c1ccc(/C=C2/SC(=S)N(CC(=O)O)C2=O)cc1	NPYLR7 ag 42
CC(C)CC(=O)Nc1ccnn1C1CCN(c2cc(N(C)C)ncn2)CC1	none (no result: mcGAS inh)
C=CCn1c(C2CC(=O)N(c3ccc(OCC)cc3)C2)nc2ccccc21 (configuration not stated)	none
CCCc1nc2c(c(=O)c3ccccc3n2C)c(=O)n1CCc1ccccc1	none (no result: mcGAS inh)
CN(CCCNC(=O)c1ccc(-c2cc(-c3cccc(C(F)(F)F)c3)n[nH]2)cc1)c1ccccc1	none
O=C(O)CCCN1C(=O)/C(=C\c2ccc(O)cc2)SC1=S	none
CCNC(=O)CSc1ccc2c3c(cccc13)C(=O)c1ccccc1-2	none (no result: mcGAS inh)
CCN(CC)c1ccc(/C=C2\SC(=S)N(CCS(=O)(=O)O)C2=O)cc1	NPYLR7 ag 137
CCc1cc(Oc2ccc(Cl)c(C)c2)nc(SCc2cccc(C)c2)n1	none
CCOC(=O)N1CCN(c2ccc(/C=C(\C#N)c3nc4ccccc4n3C)o2)CC1	NPYLR7 ag 342 (no result: mcGAS inh)
COc1cc(/C=C2\Oc3c(ccc4c3CN(CC3CCCO3)CO4)C2=O)cc(OC)c1OC (configuration not stated)	NPYLR7 ag 74
CN1C[C@@H](N)C[C@H]1C(=O)NCCSc1cn[nH]n1	none
O=c1cc(-c2ccccc2)n2c(=S)[nH]nc2[nH]1	hcGAS inh 64 (no result: mcGAS inh)
Cc1ccc(/C=C2\SC(=S)N(C(C(=O)O)C(C)C)C2=O)cc1 (configuration not stated)	none
COc1cc(C=CC(=O)c2ccc3c(c2)OCCO3)cc(Br)c1O	NPYLR7 ag 145
CC(C)c1c(C(=O)NCc2ccccn2)cnn1Cc1ccccc1	none (no result: NPYLR7 ag)
CCOC(=O)c1ccc(N=c2oc3ccccc3cc2-c2nc3ccccc3[nH]2)cc1	none
COc1cc(OC)cc(C2SCCN2C(=O)c2ccc([N+](=O)[O-])cc2)c1 (configuration not stated)	none
FC(F)(F)c1cc(-c2ccccc2)nc2ncnn12	none
CCOC(=O)CC1COCCN1Cc1nc(-c2ccc(C(=O)OC)cc2)oc1C (configuration not stated)	none (no result: mcGAS inh)
Cc1ccc(C)n1-c1sccc1C(=O)O	mcGAS inh 86, hcGAS inh 44
COc1ccc(OC)c(CCNc2nc3cnc(-c4ccc(Cl)cc4)cc3n2C)c1	NPYLR7 ag 83
CCOC(=O)Cc1cc(=O)n2[nH]cc(-c3cccc(Br)c3)c2n1	hcGAS inh 63 (no result: mcGAS inh)
C=c1c(C#N)c2[nH]c(N)c(C#N)c(C)c-2/c1=C\c1ccc(C(=O)OC)cc1	none
COc1cccc(CNC(=O)c2ccc(-c3cc(-c4cccc(C(F)(F)F)c4)n[nH]3)cc2)c1	mcGAS inh 104
CC(C)NC(=O)N(Cc1cc(NC(=O)C2CCC2)ccc1N(C)C)C(C)C	none
COc1ccc(C(=O)N=c2sccn2Cc2cccc(C(=O)NC3CC3)c2)cc1OC	none (no result: mcGAS inh)
COc1ccc(-c2csc(NC(=O)CN3CC(C)CC(C)C3)n2)c(OC)c1 (configuration not stated)	none (no result: mcGAS inh)
COc1ccc(NC(=O)c2c(-c3ccccc3)noc2C)cc1	none
CCOc1cc(/C=C2/NC(=S)NC2=O)cc(Br)c1O	NPYLR7 ag 52
CC1CCCCC12NN=C1SCC(=O)N1N2 (configuration not stated)	none (no result: mcGAS inh)
CC(C)N=c1c([N+](=O)[O-])nn(-c2ccc(Cl)cc2)n1O	NPYLR7 ag 95
Clc1ccc2nc(SCc3csc(Cc4ccc(Cl)c(Cl)c4)n3)oc2c1	none
CCCC1CCC(C(=O)Nc2nnc(SCC)s2)CC1 (configuration not stated)	NPYLR7 ag 55
CC1(C(=O)NC2Cc3ccccc3C2)CCN1C(=O)c1ccccc1 (configuration not stated)	none
COC(=O)c1c(C)cc(OC(=O)c2c(C)cc(O)c(C=O)c2O)c(C)c1O	none (no result: NPYLR7 ag)
COc1ccccc1N=c1oc2cc(O)ccc2cc1-c1nc2ccccc2[nH]1	NPYLR7 ag 81
CCC(=O)Nc1sc2c(c1-c1nc3ccccc3s1)CCN(C(C)=O)C2	none (no result: mcGAS inh)
COc1ccc(-n2ccnc2-c2nc(-c3cccs3)oc2C)cn1	NPYLR7 ag 57 (no result: mcGAS inh)
CC(=O)N1CC(CO)C2(CCN(C(=O)C3CC=CC3)CC2)C1 (configuration not stated)	none (no result: NPYLR7 ag)
CCOc1cc(/C=C2\C(=N)N3N=CSC3=NC2=O)cc(Br)c1OC(=O)c1ccccc1	NPYLR7 ag 74 (no result: mcGAS inh)
CCOC(=O)c1c(N)c2c(-c3ccccc3)c(C#N)c(OCC)nc2n1C	none (no result: mcGAS inh)
Cc1ccccc1-n1nc(C)c(-c2ccccc2)c1NC(=O)CN(CC(C)C)S(=O)(=O)c1ccc([N+](=O)[O-])cc1	none
CS(=O)(=O)N=C1C=C(S(=O)(=O)c2ccccc2)C(=O)c2ccccc21	hcGAS inh 55 (no result: mcGAS inh)
CCNc1cc(NCCNC(=O)Nc2ccc3c(c2)OCO3)nc(C)n1	none (no result: mcGAS inh)
O=C(NCCCO)c1c(O)c2ccccc2[nH]c1=O	none (no result: mcGAS inh)
Cc1[nH]ccc2c1[nH]c1cc(=O)ccc12	mcGAS inh 43, hcGAS inh 49!
CC(C)Nc1ccc(NS(=O)(=O)NCc2ccccc2)cn1	NPYLR7 ag 63.5 (no result: mcGAS inh)
Cc1cc([N+](=O)[O-])ccc1N1C(=O)/C(=C\c2ccncc2)N(C)C1=S	none
COCCCn1c(C)cn2c3c(=O)n(Cc4ccc(F)cc4)c(=O)n(C)c3nc12	none (no result: mcGAS inh)

Screening results (PubChem BioAssay)
